Assay outcomes deposited in PubChem by NMMLSC.
Rows were chosen to be rich in hits. Some 1.2% of all compounds tested hit in one or more screens of this group.
FPRL1 binder = binds the human formylpeptide receptor-like-1 FPRL1. inhibition, % (no concentration beside the values). FPRL1-expressing cells, fluorescent ligand binding inhibition, flow cytometry. 24,000 tested, 0.3% active. P25090
FPR binder = binds the human formylpeptide receptor FPR; 24,000 tested, 0.74% active; P21462; inhibition, % (no concentration beside the values); FPR-expressing cells, fluorescent ligand binding, flow cytometry
Target sequence (P21462 whole entry, looked up): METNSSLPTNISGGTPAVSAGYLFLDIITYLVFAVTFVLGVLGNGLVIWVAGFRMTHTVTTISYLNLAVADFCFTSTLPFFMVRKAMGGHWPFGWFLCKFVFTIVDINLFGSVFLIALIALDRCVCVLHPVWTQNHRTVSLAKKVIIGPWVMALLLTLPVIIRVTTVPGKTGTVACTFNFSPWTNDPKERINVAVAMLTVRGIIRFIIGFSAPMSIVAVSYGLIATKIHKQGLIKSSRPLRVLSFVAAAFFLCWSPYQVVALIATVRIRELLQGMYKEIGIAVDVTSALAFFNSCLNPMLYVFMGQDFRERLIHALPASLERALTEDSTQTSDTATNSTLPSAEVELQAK
QS inhibitor = S. aureus quorum sensing inhibition. inhibition, % at 2 µM. AID 527. 24,000 tested, 0.3% active. S. aureus RN6390 RNAIII-GFP reporter, AIP-induced, flow cytometry 3 h;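 active means share of bacteria positive for the green fluorescent reporter and its mean brightness both inhibited by 50% or more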
Of the large screens only hits and unclear results are named; the others gave an inactive call. Unless noted, no stated cut-off is given here; in the data, active means inhibition above about 30%; inconclusive means no clear call, values can overlap the other calls; inactive means below that.

Cc1nnc(SCC(=O)Nc2ccc(Br)cn2)[nH]c1=O	none
Cc1sc(NC(=O)C2CCCCC2C(=O)O)c(C(N)=O)c1-c1ccccc1 (configuration not stated)	none (no result: QS inhibitor)
CC1CC(C)CN(CCCNC(=O)CNC(=O)Cn2ccc3ccccc3c2=O)C1 (configuration not stated)	none
COC(=O)c1ccc2c(c1)N(Cc1nc(-c3cccc(C)c3)oc1C)C(=O)C1CCCN21 (configuration not stated)	none
Cc1c(C(=O)NC2CCCc3ccccc32)oc2ccc(S(=O)(=O)N3CCOCC3)cc12 (configuration not stated)	FPR binder 38
CC1(C)S[C@@H]2[C@H](NC(=O)C(C(=O)O)c3ccccc3)C(=O)N2[C@H]1C(=O)O (some centres not stated)	none
O=C(O)CCCNc1cc(N2CCC3(CC2)OCCO3)c2noc3c2c1C(=O)c1ccccc1-3	FPRL1 binder 73, FPR binder 32
CCN1CCCC1CNC(=O)Cn1cnc2sc(C)c(S(=O)(=O)N3CCC(C)CC3)c2c1=O (configuration not stated)	none
Cc1c(C(=O)NC2CC2)oc2ccc(S(=O)(=O)N3CCCCCC3)cc12	none
CCn1cc(C(=O)NC2CCC(C)CC2)c(=O)c2cc(S(=O)(=O)N3CCCCC3)ccc21 (configuration not stated)	FPR binder 32
O=C(NC1CCCC1)C(c1ccco1)N(Cc1ccccc1)C(=O)c1csnn1 (configuration not stated)	none
Cc1ccccc1-n1c(=O)cc(N2CCC3(CC2)OCCO3)[nH]c1=O	none
O=C(NCCCc1ccccc1)c1cnc2n(c1=O)CCS2	QS inhibitor 56
CCn1cc(C(=O)NC2CCCC2)c(=O)c2cc(S(=O)(=O)N3CCOCC3)ccc21	none
CCOC(=O)N1CCN(c2cc(NCCC(=O)O)c3c4c(onc24)-c2ccccc2C3=O)CC1	FPRL1 binder 61, FPR binder 32
COC(=O)CSCc1nc2ccccc2[nH]c1=O	FPR binder inconclusive
CCN(CC)c1ccc(-c2c(C#N)c(N)nc(OC)c2C#N)cc1	none
O=C(NCc1ccccc1)c1cnc2n(c1=O)CCS2	none
Cc1ccc(C)c(/C(O)=C2\C(=O)C(=O)N(CCCn3ccnc3)C2c2cccnc2)c1 (configuration not stated)	none (no result: QS inhibitor)
COC(=O)c1cc(NC2c3ccccc3C(=O)N2CCN2CCOCC2)cc(C(=O)OC)c1 (configuration not stated)	none
Cc1sc(NC(=O)C2CCCCC2C(=O)O)c(C(N)=O)c1-c1ccc(C(C)(C)C)cc1 (configuration not stated)	FPR binder 49 (no result: QS inhibitor)
CCc1c(C)nc(SCC(=O)Nc2ccc(Br)cc2)[nH]c1=O	QS inhibitor 80
CC1(C)S[C@@H]2[C@H](NC(=O)[C@H](N)c3ccccc3)C(=O)N2[C@H]1C(=O)O	QS inhibitor 50
CCOC(=O)N1CCN(c2c(NCCCN(CC)Cc3ccccc3)c(=O)c2=O)CC1	none
CC(=O)N1c2c(cc(Br)cc2S(=O)(=O)N2CCN(C(=O)c3ccco3)CC2)CC1C (configuration not stated)	none
CCN(CC)c1ccc(C=N/C(C#N)=C(\N)C#N)cc1	FPRL1 binder 68
